This note sets out measurements from PubChem BioAssay (NCATS).

Each structure is given as a SMILES string. Inconclusive results are not listed. Where a call stands in place of a potency, no number is given. Values without a mark were called inactive. Calls of active or inactive are those of the source. Calls follow the shape of the dose curve; as a rule, active = well fitted inhibition curve with a large enough effect; inconclusive = small, poorly fitted or top-dose-only effect; inactive = flat fitted curve, though single readings scatter. Where a SMILES comes first, the peptide text is derived from it. [ ]: non-standard residue; d: D form. dPhe(4-Cl) = N[C@H](Cc1ccc(Cl)cc1)C(=O)O; d2Nal = N[C@H](Cc1ccc2ccccc2c1)C(=O)O; dCit = NC(=O)NCCC[C@@H](N)C(=O)O; d3Pal = N[C@H](Cc1cccnc1)C(=O)O
Potency is read from the fitted curve at half-maximal effect.

This assay in a line: P-glycoprotein substrates identified in KB-8-5-11 adenocarcinoma cell line, qHTS therapeutic library screen (AID 1346987). Also: nearly all actives have a fitted effect of over 65% in size. The settings on record: KB-8-5-11 (P-gp overexpressing) viability, CellTiter-Glo, 72 h; series mostly up to 44.5 µM. An outline of the steps:
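Human cervical adenocarcinoma KB-8-5-11 cells, selected in colchicine to over-express P-gp and assayed without it, were exposed for 72 h to titrated compounds. An ATP-based luminescent viability signal gave AC50.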
A general note: In qHTS, concentration-response curves come from the screen itself.
Consider `N#C[C@@H]1C[C@H](F)CN1C(=O)CNC1[C@H]2CN(C(=O)c3ccc(F)cc3)C[C@@H]12` (stereo not given in full), for which the Potency result was “inactive”.
On the same count and under the same terms, in the case of `Cc1ccccc1C#Cc1ccc(CCC(=O)O)cc1` it was “inactive”.
Still for that read-out and setting: to `COc1ccc(CCO[C@@H]2O[C@H](CO[C@@H]3OC[C@H](O)[C@H](O)[C@H]3O)[C@@H](O)[C@H](O)[C@H]2O)cc1` belongs “inactive”; to `O=[N+]([O-])c1cccc2[nH]c(CNc3nc(N4CCOCC4)nc4c3ncn4-c3ccsc3)nc12`, 0.103 µM (active).
For `C[C@@H]1O[C@@H](O[C@H]2[C@H](OC(=O)[C@]34CCC(C)(C)C[C@H]3C3=CCC5[C@@]6(C)C[C@H](O)[C@H](O[C@@H]7O[C@H](CO)[C@@H](O[C@H]8OC[C@](O)(CO)[C@H]8O)[C@H](O)[C@H]7O)[C@@](C)(CO)C6[C@H](O)C[C@@]5(C)[C@]3(C)C[C@H]4O)OC[C@H](O)[C@@H]2O)[C@H](O)[C@H](O)[C@H]1O[C@@H]1OC[C@@H](O)[C@H](O[C@@H]2OC[C@](O)(CO)[C@H]2O)[C@H]1O` (stereo not given in full), the activity change, negative = cytotoxicity was 9.78% [at 9.29 µM].
With `CCOC(=O)Nc1cc(-c2ccc(C)c(NS(C)(=O)=O)c2)nn2c(C)nnc12`, the Potency is 14.6 µM (active).
The same measure, in the same setting: to `COC(=O)C12C(=O)C(C)=C(O)C1(C)C(C)=CC1C3(CO)CCC(O)C(C)(C)C3CCC12C` (stereo not given) belongs “inactive”.
With `CC(C)(O)C1CCC(C)(C2CCC3(C)C4CCC5C(C)(C(=O)OC6OC(CO)C(O)C(O)C6O)C(O)CC(O)C56CC46CCC23C)O1` (stereo not given), the Potency result is “inactive”.
Still for that read-out and setting: in the case of `CCCCOC(=O)NC(=O)C1c2ccccc2Oc2ccccc21` it was “inactive”; in that of `CO[C@@H](C)Cn1c(=O)n(C)c2cnc3ccc(-c4cncc(C(C)(C)O)c4)cc3c21`, 0.651 µM (active); in that of `COc1ccc(-c2c(-c3cc(C(=O)O)ccn3)ncn2C)cc1`, “inactive”.
Same read-out and setting: to `CC1C(=O)CC2C3CCC(C(=O)O)C12CC3(C)CO` (stereo not given) belongs “inactive”; to `COC(=O)C1=CO[C@@H](O)C2C(CO)=CCC12` (stereo not given in full), “inactive”.
On the same count and under the same terms, to `C[C@@H]([C@@H](O)c1ccc(O)cc1)N1CCC(O)(c2ccccc2)CC1` belongs “inactive”; to `CC(=O)O[C@@H]1[C@@H](O)[C@H](C)O[C@@H](O[C@H]2[C@@H]3C=CO[C@@H](O[C@@H]4O[C@H](CO)[C@@H](O)[C@H](O)[C@H]4O)[C@@H]3[C@@]3(CO)O[C@@H]23)[C@@H]1OC(=O)/C=C/c1ccccc1`, “inactive”.
`Cc1cc(C(N)=O)ccc1-n1c(CCC(=O)O)ccc1-c1ccc(-n2ccnc2)cc1`: the Potency entry is “inactive”.
Still for that read-out and setting: in the case of `C/C=C/C=C/C(O)=C1\C(O)=C(C)C(=O)[C@@]2(C)OC(=O)[C@@](C)(NC(=O)/C=C/C(=O)O)[C@@H]12` it was “inactive”; in that of `COc1ccccc1Oc1ccc(N(Cc2cccnc2)S(=O)(=O)CC(F)(F)F)cc1`, “inactive”.
`C[C@H](NC(=O)CCc1nc2ccccc2c(=O)[nH]1)c1ccccc1`: the Potency entry is “inactive”.
As to `CC1(C)CC[C@]2(C(=O)OC3OC(CO)C(O)C(O)C3O)CC[C@]3(C)C(=CCC4[C@@]5(C)CC[C@H](OC6OC(C(=O)O)C(O)C(OC7OC(CO)C(O)C(O)C7O)C6O)C(C)(C)C5CC[C@]43C)C2C1` (stereo not given in full), the outcome is “inactive [at 9.29 µM]”.
In the case of `C=CC(=O)Nc1cccc(Nc2nc(Nc3ccc(N4CCN(C(C)=O)CC4)cc3OC)ncc2C(F)(F)F)c1`, the Potency was 20.6 µM (active).
Still for that read-out and setting: to `O=C(CO)[C@@H](O)[C@H](O[C@@H]1O[C@H](CO)[C@H](O)[C@H](O)[C@H]1O)[C@H](O)CO` belongs “inactive”.
Consider `O=C(c1cn(Cc2cncn2Cc2ccc(Br)cc2)cc1-c1cccc2ccccc12)N1CCOCC1`, for which the Potency was 4.11 µM (active).
`C=C[C@]1(C)C=C2CCC3C(C)(CCC[C@@]3(C)C(=O)O)C2CC1` (stereo not given in full): the Potency result was “inactive”.
The same measure, in the same setting: in the case of `Cc1nc2ccc(Oc3ccc(F)cc3)cc2c(=O)n1C[C@H]1CCCN(C(C)C)C1` it was “inactive”; in that of `O=C(O[C@H]1[C@@H]2C[C@@H]3OC[C@](O)([C@@H]1Cl)[C@H]2C(O[C@@H]1O[C@H](CO)[C@@H](O)[C@H](O)[C@H]1O)O3)c1ccc(O)c(O)c1` (stereo not given in full), “inactive”; in that of `O=C(O)CC(=O)OC[C@H]1O[C@@H](Oc2ccc3c(c2)OC[C@H]2c4cc5c(cc4O[C@@H]32)OCO5)[C@H](O)[C@@H](O)[C@@H]1O`, “inactive”.
On the same count and under the same terms, to `COc1cc2nc(N3CCC(N4CCCCC4)CC3)nc(NC3CCCCCC3)c2cc1OC` belongs 5.17 µM (active); to `COC(=O)C12CCC(C)C(C)C1C1=CCC3C4(C)CCC(OC(C)=O)C(C)(C)C4CCC3(C)C1(C)CC2` (stereo not given), “inactive”.
On the same count and under the same terms, in the case of `CC(=O)N[C@H](Cc1ccc2ccccc2c1)C(=O)N[C@H](Cc1ccc(Cl)cc1)C(=O)N[C@H](Cc1cccnc1)C(=O)N[C@@H](CO)C(=O)N[C@@H](Cc1ccc(O)cc1)C(=O)N[C@H](CCCNC(N)=O)C(=O)N[C@@H](CC(C)C)C(=O)N[C@@H](CCCN=C(N)N)C(=O)N1CCC[C@H]1C(=O)N[C@H](C)C(N)=O` (Ac-[d2Nal][dPhe(4-Cl)][d3Pal]SY[dCit]LRP[dA]-NH2) it was “inactive”.
